PubChem BioAssay

Key:
[1] = tested on: Human papillomavirus type 1a protein E7 (residues 44-93); assay: small molecules binding HPV E7 44-93 – biochemical, small-molecule microarray, residues 44-93, 635 nm fluorescence, primary screen (AID 1108); settings: fluorescence 635 nm, higher = more signal;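 note: E7 fragment applied at 1 µg/mL in TBST for 1 h at 4 C; score combines spot fluorescence with its signal to noise ratio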
[2] = hepatitis C replication reporter changes, two-sided – Huh7 cells, luciferase reporter, HCV replication inhibitor project, primary screen (AID 1109); settings: Huh7 HCV replicon luciferase reporter, 48 h; higher = more signal;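 note: huh7 hepatoma cells harbouring a luciferase neomycin HCV replicon reporter; luciferase luminescence as measure of HCV replicon replication; test concentration not given here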
[3] = target: Left-right determination factor 2 (Homo sapiens) (UniProt O00292); assay: small molecules binding LEFTY2 protein – biochemical, small-molecule microarray, 635 nm fluorescence scan, primary screen (AID 1110); settings: higher = more signal
[4] = target: Calmodulin-1 (Homo sapiens) (UniProt P0DP23); assay: small molecules binding calmodulin-1 with EGTA – biochemical, small-molecule microarray, Cy5-labelled CALM1, profiling panel (AID 1111); settings: Cy5-CALM1 binding fluorescence, higher = more signal;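 note: labelled calmodulin applied in Tris saline Tween buffer holding calcium plus EGTA and DTT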
[5] = target: Calmodulin-1 (Homo sapiens) (UniProt P0DP23); assay: small molecules binding Ca-loaded calmodulin-1 – biochemical, small-molecule microarray, Cy5-labelled CALM1, plus calcium, artefact control for SMM control-protein annotation, profiling panel (AID 1112); settings: Cy5-CALM1 binding fluorescence, higher = more signal;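 note: score merges spot fluorescence with signal to noise from triplicate slides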
[6] = probe aWnt5a binding to arrayed compounds – biochemical, biotinylated probe, 635/667 nm fluorescence, primary screen (AID 1113); settings: small-molecule microarray, higher = more signal;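 note: score merges 667 nm fluorescence intensity with signal-to-noise per printed feature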
[7] = probe aShh binding to arrayed compounds – biochemical, biotinylated probe, 635/667 nm fluorescence, primary screen (AID 1114); settings: small-molecule microarray, higher = more signal;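 note: probe is biotin-labelled aShh protein from a stem cell growth factor screen; measures binding of labelled protein to compounds printed on the slide; score merges feature fluorescence at 667 nm with signal-to-noise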
[8] = probe aNog binding to arrayed compounds – biochemical, biotinylated probe, 635/667 nm fluorescence, primary screen (AID 1115); settings: small-molecule microarray, higher = more signal;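 note: probe is biotinylated aNog protein used at 0.15 µg/mL for 1 h at 4 C; z-score combines 667 nm fluorescence of each spot with its signal to noise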
[9] = target: Torsin-1A-interacting protein 1 (Homo sapiens) (UniProt Q5JTV8); assay: compound microarray binding of lysate hLAP1 – cell lysate, small-molecule microarray, COS7 lysate, 635/667 nm fluorescence, primary screen (AID 1116); settings: 635 nm fluorescence, higher = more signal
[10] = target: Alpha-bungarotoxin (Bungarus multicinctus) (UniProt P60615); assay: compounds binding labelled alpha-BTX control protein – biochemical, small-molecule microarray, Alexa647 label, 635/667 nm fluorescence, artefact control for SMM control protein annotation, profiling panel (AID 1117); settings: alpha-BTX-A647 binding fluorescence, higher = more signal
Alpha-bungarotoxin (Bungarus multicinctus), sequence (P60615 whole entry, looked up): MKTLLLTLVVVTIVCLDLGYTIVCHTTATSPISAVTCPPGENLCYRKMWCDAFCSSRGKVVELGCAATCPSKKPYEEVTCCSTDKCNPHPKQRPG

Torsin-1A-interacting protein 1 (Homo sapiens), sequence (Q5JTV8 whole entry, looked up): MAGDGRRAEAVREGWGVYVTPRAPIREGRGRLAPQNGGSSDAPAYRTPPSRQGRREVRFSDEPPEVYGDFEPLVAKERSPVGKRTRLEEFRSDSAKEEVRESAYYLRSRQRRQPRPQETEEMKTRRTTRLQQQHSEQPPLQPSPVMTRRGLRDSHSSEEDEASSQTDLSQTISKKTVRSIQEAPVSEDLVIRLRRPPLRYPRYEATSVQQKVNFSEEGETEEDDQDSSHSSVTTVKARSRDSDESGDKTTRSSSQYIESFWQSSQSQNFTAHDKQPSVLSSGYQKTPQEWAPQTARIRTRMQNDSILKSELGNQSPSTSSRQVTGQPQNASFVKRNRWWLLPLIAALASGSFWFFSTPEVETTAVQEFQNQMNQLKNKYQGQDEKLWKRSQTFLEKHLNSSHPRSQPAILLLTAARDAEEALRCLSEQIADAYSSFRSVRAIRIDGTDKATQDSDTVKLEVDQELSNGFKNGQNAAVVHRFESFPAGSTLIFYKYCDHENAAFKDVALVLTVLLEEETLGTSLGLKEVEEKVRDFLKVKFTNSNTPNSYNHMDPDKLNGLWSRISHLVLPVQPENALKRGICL
Left-right determination factor 2 (Homo sapiens), sequence (O00292 whole entry, looked up): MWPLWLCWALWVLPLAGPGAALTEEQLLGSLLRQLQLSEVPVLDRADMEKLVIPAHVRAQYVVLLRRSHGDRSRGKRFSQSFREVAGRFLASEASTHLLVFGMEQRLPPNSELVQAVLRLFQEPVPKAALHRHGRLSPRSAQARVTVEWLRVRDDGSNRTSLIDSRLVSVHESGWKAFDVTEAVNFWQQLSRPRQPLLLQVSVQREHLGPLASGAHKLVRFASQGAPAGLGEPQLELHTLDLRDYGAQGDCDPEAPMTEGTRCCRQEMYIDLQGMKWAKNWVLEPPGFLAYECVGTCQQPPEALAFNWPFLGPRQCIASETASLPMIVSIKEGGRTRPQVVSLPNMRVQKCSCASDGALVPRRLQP

| SMILES | composite z-score [1] | z-score [2] | composite z-score [3] | composite z-score [4] | composite z-score [5] | composite z-score [6] | composite z-score [7] | composite z-score [8] | composite z-score [9] | composite z-score [10] |
| --- | --- | --- | --- | --- | --- | --- | --- | --- | --- | --- |
| COc1ccc(CCNC(=O)[C@@H]2c3ccccc3C(=O)N(Cc3cc(F)cc(C(F)(F)F)c3)[C@H]2c2ccc(CO)cc2)cc1 | 0.45 | -0.989 | 0.262 | 1.05 | 0.197 | 0.0438 | -0.314 | 1.86 | 1.59 | 0.715 |
| COCCOC(=O)N1C(=O)[C@@]2(c3cc(C#CCC(C(=O)OC)C(=O)OC)ccc31)[C@H](C(N)=O)[C@H]1C(=O)O[C@H](c3ccccc3)[C@H](c3ccccc3)N1[C@@H]2c1ccccc1OCCO | 1.31 | -3.36 | 0.584 | 1.44 | 0.308 | 0.0297 | -0.182 | -0.263 | 0.146 | 0.899 |
| CCOC(=O)C1=CCC(c2cccn2C(=O)OC(C)(C)C)N(S(=O)(=O)c2ccc(C)cc2)C1 (stereo not given) | 0.18 | -3.94 | 0.379 | 0.864 | 0.439 | -0.104 | 0.428 | 1.21 | 1.52 | 2.21 |
| CCCCCCc1nc(-c2ccc(OC)nc2)c(C)c2c1[Si](C(C)C)(C(C)C)OC2 | -0.329 | -0.603 | 0.445 | -0.0398 | -0.257 | -0.0462 | -0.154 | -0.129 | -0.391 | -0.304 |
| C=CCC(OC(C)=O)[C@@H]1[C@@H](N(Cc2ccc(-c3ccccc3)cc2)C(=O)Cc2ccc(OC)cc2)c2cc(OCCCO)ccc2N1C(=O)Cc1ccc(OC)cc1 (stereo not given in full) | -0.37 | -0.496 | 0.055 | 0.194 | 0.7 | 0.055 | -0.229 | -0.128 | 0.468 | 0.171 |
| COCCCNC(=O)[C@@]1(CCC(=O)OC(C)(C)C)N=C(c2ccc(OCCCO)cc2)O[C@H]1c1ccccc1 | 1.37 | -0.618 | -0.926 | 1.1 | 0.783 | -0.0566 | 0.123 | 1.83 | 1.49 | 1.32 |
| C=CCNC(=O)[C@@H]1[C@H]2C(=O)O[C@H](c3ccccc3)[C@H](c3ccccc3)N2[C@H](c2ccc(OCCO)cc2)[C@@]12C(=O)N(C(=O)OCCOC)c1ccccc12 | 1.11 | -0.945 | 0.47 | 0.789 | 0.132 | -0.096 | 0.0639 | -0.103 | 1.58 | 1.04 |
| [N-]=[N+]=NCc1ccccc1C[C@@]1(C(N)=O)N=C(c2ccc(OCCCO)cc2)O[C@@H]1c1ccccc1N=[N+]=[N-] | 1.05 | -0.489 | -0.654 | 1.09 | 0.237 | 0.0088 | 0.199 | -0.561 | 1.71 | 0.775 |
| COc1ccc([Si](C)(C)[C@H]2[C@H](CC(=O)N3CCC[C@H]3CO)O[C@@]3(C(=O)N(Cc4cccc(N5CCCCC5=O)c4)c4ccccc43)[C@@H]2C)cc1 | 1.3 | -2.54 | 0.854 | 0.733 | 0.222 | -0.101 | 0.396 | 0.381 | 1.06 | 1.22 |
| O=C1OC[C@@H](c2ccccc2)n2cc(/C=C/c3ccccc3)cc21 | 0.06 | -0.18 | -0.623 | -0.638 | -1.27 | -0.197 | -0.0709 | -0.367 | -0.948 | 0.45 |
| CCCC[C@@H](O)C1=C(C)Cn2c(=O)n(-c3ccccc3)c(=O)n2[C@H]1CO | -0.867 | 0.384 | 0.0031 | -0.737 | -0.122 | -0.117 | -0.221 | 0.115 | 0.105 | -0.409 |
| COC(=O)[C@@]1(Cc2ccc(F)cc2)[C@H]2c3cc(C(=O)N4CCCC4)n(Cc4ccc(C(F)(F)F)nc4)c3C[C@H]2CN1C(=O)c1ccccc1 | 1.18 | -2.15 | 0.0089 | 2.16 | 0.557 | 0.106 | -0.382 | -1.06 | 0.873 | 0.615 |
| O=C1N(Cc2ccccc2)Cc2ccccc2C[C@@]12COC(c1ccc(OCCCO)cc1)=N2 | 1.19 | -3.52 | -0.0607 | 0.273 | 0.519 | -0.043 | 0.0287 | 1.09 | 0.724 | 0.491 |
| COC(=O)[C@]1(Cc2ccccc2N=[N+]=[N-])N=C(c2ccc(OCCCO)cc2)O[C@@H]1c1ccccc1CN=[N+]=[N-] | 1.37 | -3.42 | 0.112 | 0.149 | -0.529 | -0.148 | -0.0324 | 1.14 | 1.3 | 0.874 |
| [N-]=[N+]=Nc1ccccc1C[C@@]1(C(=O)NCC(O)CO)N=C(c2ccc(OCCCO)cc2)O[C@@H]1c1ccccc1N=[N+]=[N-] (stereo not given in full) | 0.796 | -3.13 | -0.458 | 2.15 | 0.176 | 0.0586 | 0.348 | -0.596 | 1.64 | 0.427 |
| COC(=O)[C@@]1(Cc2ccc(F)cc2)[C@H]2c3cc(C(=O)N(C)C)n(Cc4cccc5ccccc45)c3C[C@H]2CN1C(=O)c1ccccc1 | 1.12 | -1.57 | -0.856 | 0.0818 | 0.189 | 0.492 | 1.76 | 1.53 | 1.17 | -0.145 |
| COc1ccc(C(=O)Nc2cccc(CN3C(=O)[C@]4(O[C@H](CC(=O)N(CCO)Cc5ccccc5)[C@@H]([Si](C)(C)c5ccc(OC)cc5)[C@@H]4C)c4ccccc43)c2)cc1 | 0.753 | -3.73 | 0.546 | -0.0878 | -0.342 | 0.093 | -0.0192 | -0.0315 | 0.566 | 0.696 |
| COCCOC(=O)N1C(=O)[C@@]2(c3cc(C#CCCO)ccc31)[C@H](C(=O)N1CCN(c3ncccn3)CC1)[C@H]1C(=O)O[C@H](c3ccccc3)[C@H](c3ccccc3)N1[C@@H]2c1ccc(OCCO)cc1 | 1.46 | -1.21 | 0.6 | 1.26 | 0.0318 | 0.0633 | 0.0469 | 0.234 | 0.867 | 1.95 |
| O=C1OCCC/C=C\[C@H]2OC34C=CCN(Cc5ccccc5)C(=O)[C@H]3N(CCO)C(=O)[C@@H]4C12 (stereo not given in full) | -0.574 | 0.0684 | 0.518 | -0.251 | 0.774 | -0.169 | -0.0709 | -0.33 | -0.447 | -1.06 |
| C=C[C@H](OC)[C@@H](O)c1ccc(OC)c(O)c1 | -1.25 | 0.622 | -1.77 | -1.06 | -0.597 | -0.0981 | -0.0035 | -0.326 | -0.435 | -0.646 |
| CO[C@H]1O[C@H](CO)[C@@H](OC(=O)Nc2cccc(F)c2)[C@H](OC(=O)c2cc3ccccc3[nH]2)[C@H]1OC(=O)c1cc2ccccc2[nH]1 | 0.177 | -2.25 | 0.0416 | 0.681 | 0.0008 | -0.232 | -0.138 | -0.158 | -0.009 | 0.698 |
| CN(C)CCCCNC(=O)[C@H]1C[C@H]2C(=O)N[C@@H](CCCCN(C)C)C(=O)N2[C@H]1c1ccc(O)cc1 | -1.01 | 0.448 | 0.435 | -0.362 | -0.873 | -0.128 | -0.229 | -0.0446 | -0.178 | 0.457 |
| C=C(CCCC)/C(=C/C[C@@H](OC(C)=O)c1cccc(OCCO)c1)c1cc(C(=O)OC)ccc1OC | 0.364 | -2.02 | -0.227 | -0.405 | -0.788 | -0.119 | 0.111 | -0.18 | 0.714 | 0.621 |
| CCOC(=O)C=C1C[C@@H](c2cccc([N+](=O)[O-])c2)O[C@@H](c2cccc([N+](=O)[O-])c2)O1 | 0.478 | -1.96 | 0.584 | 1.68 | 0.966 | 0.0289 | 0.317 | 1.64 | 0.785 | 1.05 |
| CCOC(=O)C[C@H]1[C@H](OC(=O)c2ccc(-c3ccccc3)cc2)[C@@H](NC(=O)C2CCCCC2)c2cc(OCCCO)ccc2N1C(=O)Cc1ccc(OC)cc1 | 0.612 | -1.57 | 0.4 | 1.07 | 0.881 | -0.0523 | -0.571 | -0.638 | 0.527 | 0.333 |
